Sampled rows, rich in hits. Any-hit rate of the full collection: about 7%.
rCAG binder – molecules binding r(CAG) RNA repeats; r(CAG) RNA repeat, TO-PRO-1 dye displacement fluorescence; inhibition, % at 3 µM; 370,000 compounds, 1.3% hits; AID 651821;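 active = inhibition above the plate cutoff, the mean of all test compounds on that plate plus 3 SD, cut at about 35% in these data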;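 also: higher means more dye released from RNA so lower well fluorescence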
ADAM17 inh – ADAM17 inhibition, QFRET primary screen | inhibition, % at 6.95 µM | AID 720648 | recombinant ADAM17, EDANS/DABCYL FRET peptide cleavage | 370,000 compounds, 0.83% hits;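 active = inhibition above the mean of compounds lying between control limits plus 3 SD, set per campaign, cut at about 8.5% in these data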
proKLK7 act – proKLK7 (human) activation, primary screen; P49862; 370,000 compounds, 0.9% hits; activation, % at 7 µM; AID 652039; purified proKLK7, EDANS-DABCYL substrate fluorescence; 100% is mature enzyme control, 0% vehicle;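 active = activation above the mean of all tested compounds plus 3 SD, computed per campaign excluding outliers beyond control limits, cut at about 13% in these data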
AHR act – activates the human aryl hydrocarbon receptor; AHR-responsive luciferase reporter cells, luminescence; activation, % at 5 µM; 320,000 compounds, 2.5% hits; P35869; in the data active = activation above about 47%
NR3A LBD binder – modulators (binders) of human NR3A ligand-binding domain; Tm shift relative to glycine control, % at 25 µM; 340,000 compounds, 2.5% hits; NR3A LBD differential scanning fluorimetry, Tm shift; 0% = protein alone, 100% = glycine-bound protein; AID 1259313;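 active = melting temperature shift of at least 10% of the positive control shift, at one fixed dose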
ADAM10 inh – ADAM10 inhibition, QFRET primary screen; 370,000 compounds, 0.62% hits; recombinant ADAM10, EDANS/DABCYL FRET peptide cleavage, 3 h; inhibition, % at 7 µM; AID 720582;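 active = inhibition above a per-campaign cutoff equal to the mean of compounds falling between control-based bounds plus 3 SD, cut at about 20% in these data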
AHR act cf – human AHR activation, confirmation | activation, % at 9 µM | 2,300 compounds, 87% hits | human cells, AHR-responsive luciferase reporter, luminescence | AID 2845 | shares compounds with AHR act; in the data active = activation above about 49%;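 also: HepG2 hepatoma cells carrying a DRE-driven firefly luciferase reporter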
PXR act counter – counter-screen for AHR activators: human PXR activators; shares compounds with AHR act; cell-based PXR reporter, luciferase luminescence; activation, % at 11.6 µM; 2,300 compounds, 88% hits; AID 434939; in the data active = activation above about 11%;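 also: human hepatoma DPX-2 cells expressing full-length human PXR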
Target sequence (O75469 whole entry, looked up): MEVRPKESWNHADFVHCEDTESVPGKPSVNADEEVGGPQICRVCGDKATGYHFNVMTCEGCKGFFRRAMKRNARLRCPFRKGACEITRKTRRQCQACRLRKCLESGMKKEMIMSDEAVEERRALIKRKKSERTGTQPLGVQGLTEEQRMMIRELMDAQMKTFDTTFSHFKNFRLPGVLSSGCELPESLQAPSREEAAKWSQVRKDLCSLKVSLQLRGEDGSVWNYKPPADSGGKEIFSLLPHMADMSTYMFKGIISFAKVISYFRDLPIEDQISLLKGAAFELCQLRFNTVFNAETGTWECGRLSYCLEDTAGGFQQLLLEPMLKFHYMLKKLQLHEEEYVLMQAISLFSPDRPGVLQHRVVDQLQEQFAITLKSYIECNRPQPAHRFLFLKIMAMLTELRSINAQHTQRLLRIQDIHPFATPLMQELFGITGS
A number is an active result; - = inactive; . = no result given.

SMILES	rCAG binder	ADAM17 inh	proKLK7 act	AHR act	NR3A LBD binder	ADAM10 inh	AHR act cf	PXR act counter
Cc1ccc(NC(=O)Cc2cccc(OC(F)F)c2)c(S(=O)(=O)N2CCOCC2)c1	-	-	-	.	.	-	.	.
Cc1nnc(N/N=C/c2ccc(Br)cc2)n1N	-	-	-	-	-	-	.	.
CCOc1ccc(/C=N/NC(=O)c2ccccc2NC(=O)c2ccc(OC)cc2)cc1	-	-	-	106	15	-	-	31
O=C(c1cn(-c2ccc(Cl)c(Cl)c2)nn1)C1CC1	-	-	-	84	-	-	125	29
CCOc1cccc(C=NNC(=O)C(=O)Nc2cccc(C(F)(F)F)c2)c1O	-	-	-	.	.	-	.	.
Clc1cc2nc(-c3cccnc3Cl)[nH]c2cc1Cl	-	-	-	113	-	-	108	45
O=C(Nc1ccc2c(c1)OCO2)C(=O)c1c[nH]c2ccccc12	-	-	-	84.2	-	-	70.1	38.4
COc1ccc(NS(=O)(=O)c2cccc(C(=O)NN=Cc3ccc(OC)c(O)c3)c2)cc1	-	-	-	-	-	-	.	.
CC(C)(C)NC(=O)C(c1cccc2ccccc12)n1c(=O)c(-c2cc3ccccc3[nH]2)nc2ccccc21 (stereo not given)	-	-	-	.	.	-	.	.
O=C(Nc1ccc(F)c(Cl)c1)c1cncs1	-	-	-	101	-	-	95	26
CCN1CCc2nc3ccccc3c(C(=O)Nc3ccc(F)cc3)c2C1	-	-	-	94.0	-	-	63.0	26.4
CCc1noc(C)c1C(=O)Nc1nc(-c2ccc(F)cc2)c(C)s1	-	-	-	95	-	-	85	28
Cc1nn2c(-c3ccccn3)ccnc2c1Cl	-	-	-	-	-	-	.	.
Cc1sc(NC(=O)CCCC(=O)O)c(C(N)=O)c1-c1ccccc1	-	-	-	-	-	-	.	.
OC(c1ccccc1)(c1ccccc1)C1CCN(CCCOc2ccc(OC(F)(F)F)cc2)CC1	-	-	-	.	.	-	.	.
COC(=O)c1c(-c2ccccc2OC)sc2cc3c(cc12)OCO3	-	-	-	108	-	-	92	226
CCOC(=O)N1CCN(C(=O)C[C@H]2C[C@@]3(C(=O)OC)C(=C[C@H](C(C)C)O[C@@H]3C3CC3)N(Cc3cccc4ccccc34)C2=O)CC1	-	-	-	.	.	-	.	.
O=C(N/N=C\c1ccccc1)c1ccccc1-n1cccc1	-	-	-	92	-	-	111	38
CCn1c(SCC(=O)N2CCCCCC2)nc2c(c1=O)SCC2	-	-	-	-	-	-	.	.
COC(=O)[C@]12C[C@H](CC(=O)NCc3cccc4ccccc34)C(=O)N(Cc3ccccc3)C1=C[C@H](C(C)(C)C)O[C@@H]2C	-	-	-	.	.	-	.	.
COc1ccc(NS(=O)(=O)c2ccc(Cl)c(NC(=O)c3ccccc3F)c2)cc1	-	-	-	-	-	-	.	.
FC(F)(F)c1cc(-c2ccc3c(c2)OCO3)nc(NCc2ccco2)n1	-	-	-	91	-	-	75	26
COc1ccccc1Nc1nc(NCc2ccco2)nc(N)c1[N+](=O)[O-]	-	-	-	-	-	-	.	.
CCOc1ccccc1-c1nc(-c2ccc(NC(=O)c3ccc(Br)o3)cc2)no1	-	-	-	123	16	-	106	19
CC(C)Sc1nnc(NC(=O)c2ccc3c(c2)OCO3)s1	-	-	-	110.3	-	-	-	27.2
SMILES	rCAG binder	ADAM17 inh	proKLK7 act	AHR act	NR3A LBD binder	ADAM10 inh	AHR act cf	PXR act counter
Cc1[nH]n(C(N)=S)c(=O)c1N=Nc1cccc(C(F)(F)F)c1	-	-	-	143.3	-	-	73.7	21.3
C=CCN1[C@H](CC(C)C)COc2cc(F)ccc2S1(=O)=O	-	-	-	.	.	-	.	.
CCOC(=O)N(C)C[C@@H]1OCc2ccccc2-c2c(n(C)c3ccccc23)C(=O)N([C@H](C)CO)C[C@H]1C	-	-	-	.	.	-	.	.
CCN(C(=O)COC(=O)CNC(=O)c1ccc(C)cc1)c1c(N)n(Cc2ccccc2)c(=O)[nH]c1=O	-	-	-	-	-	-	.	.
COc1ccc(Cn2cc(F)c(=O)n(C)c2=O)cc1[N+](=O)[O-]	-	-	-	-	-	-	.	.
Cc1ccc(C)c2sc(NC(=O)C3CC3)nc12	-	-	-	91.8	-	-	121.2	.
CC(=O)Nc1nc(-c2ccccc2)nc(C)c1C(C)=O	-	-	-	80	-	-	105	24

Source: PubChem BioAssay (several laboratories)
